# In PubChem BioAssay AID493216 (National Center for Advancing Translational Sciences (NCATS), 2011):
# The source made the active and inactive calls. Calls come from the whole dose curve.
# Target: Polyunsaturated fatty acid lipoxygenase ALOX12 (Homo sapiens) (UniProt P18054)
# Test: Inhibitors of 12-hLO (12-human lipoxygenase): Cuvette-Based Hit Assay for Validation of Followup Compounds
# Conditions: purified 12-hLO, cuvette absorbance 234 nm
# Experimental: The enzyme activity of 12-hLO was determined by a direct measurement of product formation by monitoring the absorbance at 234 nm in a 2 mL cuvette. IC50 values of inhibitors were obtained by measuring the enzymatic rate at a variety of concentrations (Carroll et al, Segraves et al). This assay was used to validate actives or inconclusive putative inhibitors identified in the primary screen (see related BioAssay AIDs). Assay Provider: Holman, T.R., University of California, Santa Cruz Screening Center PI: Austin, Christopher P. Screening Center: NIH Chemical Genomics Center
# For control experiments, 2 mL of substrate buffer (10 uM arachidonic acid / 25 mM HEPES / 0.01% (v/v) Triton X-100, pH 8.0) was aliquoted in a cuvette with a magnetic stir bar. After equilibrium was ensured, an aliquot of inhibitor solvent was added (DMSO), and equilibrium was once again assured. The reaction was started by adding enzyme to the cuvette and the reaction was followed until completed. The inhibition experiments were performed as above, except the actual inhibitory compound was added instead of vehicle. To achieve an IC50, typically 5 concentrations of the inhibitor were studied. If the inhibitor concentration was constant, then five different reaction volumes were used. Step \ Parameter \ Value \ Description 1; UV-Vis; 234 nm; Equilibration 2; Reagent; 2 mL; Substrate buffer 3; UV-Vis; 234 nm; Equilibration 4; Reagent; varies; Compound 5; UV-Vis; 234 nm; Equilibration 6; Reagent; 50-200 nM; Enzyme 12-hLO 7; UV-Vis; 234 nm; Enzymatic reaction Step \ Notes 1; Blank cuvette to air. 2; 10 uM AA, 25 mM HEPES, 0.01% Triton X-100, pH 8. 3; No change in absorbance ensured. 4; Compound vehicle or compound in various concentrations depending on potency. 5; No change in absorbance ensured. 6; Enzyme concentration to achieve reaction rate between 0.02 and 0.04 AU/s. 7; Enzymatic reaction visualized until completion.
# Sequence of Polyunsaturated fatty acid lipoxygenase ALOX12 (Homo sapiens) (P18054 whole entry, looked up): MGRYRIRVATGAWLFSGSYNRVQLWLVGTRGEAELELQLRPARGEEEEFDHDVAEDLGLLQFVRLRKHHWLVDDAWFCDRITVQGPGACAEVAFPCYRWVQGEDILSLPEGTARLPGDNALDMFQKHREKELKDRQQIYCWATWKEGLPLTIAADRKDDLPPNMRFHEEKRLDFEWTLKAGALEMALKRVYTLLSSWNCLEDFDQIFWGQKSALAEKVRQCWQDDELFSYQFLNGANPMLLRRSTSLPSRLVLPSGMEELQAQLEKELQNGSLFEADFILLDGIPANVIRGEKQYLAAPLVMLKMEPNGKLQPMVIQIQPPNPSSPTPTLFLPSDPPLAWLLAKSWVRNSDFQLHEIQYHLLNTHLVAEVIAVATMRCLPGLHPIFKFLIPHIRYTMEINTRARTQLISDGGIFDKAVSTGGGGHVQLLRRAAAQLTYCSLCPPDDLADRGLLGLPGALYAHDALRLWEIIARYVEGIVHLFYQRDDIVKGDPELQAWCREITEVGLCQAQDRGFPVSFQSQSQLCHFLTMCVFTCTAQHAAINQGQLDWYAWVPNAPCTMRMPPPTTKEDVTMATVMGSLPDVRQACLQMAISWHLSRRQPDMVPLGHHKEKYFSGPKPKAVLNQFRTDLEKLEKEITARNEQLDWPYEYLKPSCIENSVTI
row,Compound,Potency
1,COc1ccc(/C=C/c2nc(-c3ccccc3O)n[nH]2)cc1,18.9 µM (active)
2,O=C(Nc1nnc(-c2ccc(Cl)cc2)o1)c1ccccc1Br,18.3 µM (active)
3,COc1ccc(-c2[nH]ncc2-c2ccc(Cl)cc2)c(O)c1,28.6 µM (active)
4,COc1cccc(-c2cnc(NCc3cc(Cl)ccc3O)n2C)c1,32.7 µM (active)
5,CSc1ccc(S(=O)(=O)Nc2ccc(S(=O)(=O)Nc3ccc(C)cc3)cc2)cc1,21.1 µM (active)
6,Oc1ccccc1-c1cc(-c2cccc(F)c2)n[nH]1,18.9 µM (active)
7,Cc1[nH]nc(-c2ccc(O)cc2O)c1-c1ccc(Cl)cc1,19 µM (active)
8,CCCOC(=O)c1ccc(Oc2c(-c3ccc(O)cc3O)n[nH]c2C)cc1,16.7 µM (active)
9,Cc1ccc(S(=O)(=O)Nc2nc(C)c(NC(=O)Nc3ccc(Cl)cc3Cl)s2)cc1,2.35 µM (active)
10,O=C(CSc1n[nH]c(-c2ccccc2)n1)c1ccc(O)c(O)c1,24.2 µM (active)
11,Oc1ccc(-c2nc(-c3ccc(O)c(O)c3)cs2)cc1,0.7 µM (active)
